We go through nine sequences from article PMC8384837, “Expanding the binding specificity for RNA recognition by a PUF domain”.

Residue numbers refer to the chain shown, from its start.

Assay in all cases: yeast three-hybrid, YBZ-1, SC-Leu-His + 0.5 mM 3-AT, 4 days
What all share (details): tags: N-Gal4 AD-HA kept; label: inside an RPR1-promoter hybrid RNA with tandem MS2 sites; ssRNA

Test [1] concerns the target T1, PUM1 PUF domain R6-TFM (Homo sapiens, UniProt Q14671 828-1176, N1043T;Y1044F;Q1047M).
T1 sequence: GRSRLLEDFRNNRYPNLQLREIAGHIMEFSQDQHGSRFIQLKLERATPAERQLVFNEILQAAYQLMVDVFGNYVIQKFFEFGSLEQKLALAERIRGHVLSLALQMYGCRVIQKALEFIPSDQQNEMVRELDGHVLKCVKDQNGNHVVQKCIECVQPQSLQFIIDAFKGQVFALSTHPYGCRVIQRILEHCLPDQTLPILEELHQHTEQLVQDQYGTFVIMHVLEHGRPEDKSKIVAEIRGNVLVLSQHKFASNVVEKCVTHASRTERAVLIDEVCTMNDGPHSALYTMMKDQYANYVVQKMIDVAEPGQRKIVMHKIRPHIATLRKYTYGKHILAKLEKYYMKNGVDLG
In short, it runs like this:
(§1)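 Repeat regions from input (SC-Leu) and selection (SC-Leu-His + 0.5 mM 3-AT) plates were PCR-amplified and Illumina-sequenced after four days of growth. The cells were strain YBZ-1 with a LexA–MS2 coat fusion and a HIS3 reporter, co-expressing Pumilio-1 PUF domain libraries and matching RNA elements from a centromeric plasmid. The interaction score is the log change in variant frequency from input to selection, taken in log2 with a pseudocount of 1 for absent variants.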

For test [2], the target named is T2, PUM1 PUF domain R6-VWG (Homo sapiens, UniProt Q14671 828-1176, N1043V;Y1044W;Q1047G).
T2 sequence: T1 sequence with T216V, F217W, M220G
In short, it runs like this:
as §1

In test [3] the target is PUM1 PUF domain R3-RVM (Homo sapiens, UniProt Q14671 828-1176, C935R;R936V;Q939M). In short, it runs like this: as §1
The target of test [4] is PUM1 PUF domain R8-SWF (Homo sapiens, UniProt Q14671 828-1176, N1122S;Y1123W;Q1126F). The essentials: as §1
The target of test [5] is PUM1 PUF domain R4-SFP (Homo sapiens, UniProt Q14671 828-1176, N971S;H972F;Q975P). The essentials: as §1
The target in test [6] is PUM1 PUF domain R4-CNG (Homo sapiens, UniProt Q14671 828-1176, N971C;H972N;Q975G). In short, it runs like this:
as §1

For test [7], the target named is PUM1 PUF domain R4-CRR (Homo sapiens, UniProt Q14671 828-1176, N971C;H972R;Q975R). The essentials: as §1
Test [8] addresses PUM1 PUF domain R3-GWM (Homo sapiens, UniProt Q14671 828-1176, C935G;R936W;Q939M). In short, it runs like this: as §1
The target in test [9] is PUM1 PUF domain R5-SIC (Homo sapiens, UniProt Q14671 828-1176, C1007S;R1008I;Q1011C). In short, it runs like this: as §1
Test [10] deals with PUM1 PUF domain R5-NSR (Homo sapiens, UniProt Q14671 828-1176, C1007N;R1008S;Q1011R). In short, it runs like this: as §1

As to “GGCUAGAACUAGUGGAUCCCCCGGCGCCCGGCGGCUCGAGCCCGGGUAAGUGAAAAUAGUCUGCAUGCCGCCGGGCGCCAUGCCUGCAGGUCGACUCUAGAAAACAUG”, the binding signal in test [1] is 2.84 log2 enrichment (interaction score); in test [2] it was 6.85 log2 enrichment (interaction score). With “GGCUAGAACUAGUGGAUCCCCCGGCGCCCGGCGGCUCGAGCCCGGGUAAGUGUAAUUAGUCUGCAUGCCGCCGGGCGCCAUGCCUGCAGGUCGACUCUAGAAAACAUG”, the binding signal in test [3] was 2.43 log2 enrichment (interaction score).

For the sequence “GGCUAGAACUAGUGGAUCCCCCGGCGCCCGGCGGCUCGAGCCCGGGUAAGCGUAAAUAGUCUGCAUGCCGCCGGGCGCCAUGCCUGCAGGUCGACUCUAGAAAACAUG”, the binding signal in test [4] was 1.73 log2 enrichment (interaction score). As for “GGCUAGAACUAGUGGAUCCCCCGGCGCCCGGCGGCUCGAGCCCGGGUAAGUGUAUAUAGUCUGCAUGCCGCCGGGCGCCAUGCCUGCAGGUCGACUCUAGAAAACAUG”, the binding signal in test [5] was 7.15 log2 enrichment (interaction score); in test [6], 4.94 log2 enrichment (interaction score). Turning to “GGCUAGAACUAGUGGAUCCCCCGGCGCCCGGCGGCUCGAGCCCGGGUAAGUGUACAUAGUCUGCAUGCCGCCGGGCGCCAUGCCUGCAGGUCGACUCUAGAAAACAUG”, the binding signal was 6.2 log2 enrichment (interaction score) in test [5], 3.13 log2 enrichment (interaction score) in test [7] and 2.39 log2 enrichment (interaction score) in test [6]. Take “GGCUAGAACUAGUGGAUCCCCCGGCGCCCGGCGGCUCGAGCCCGGGUAAGUGUAAGUAGUCUGCAUGCCGCCGGGCGCCAUGCCUGCAGGUCGACUCUAGAAAACAUG”: the binding signal in test [8] was 1.14 log2 enrichment (interaction score).

Turning to “GGCUAGAACUAGUGGAUCCCCCGGCGCCCGGCGGCUCGAGCCCGGGUAAGUGUAAAUAGUCUGCAUGCCGCCGGGCGCCAUGCCUGCAGGUCGACUCUAGAAAACAUG”, the binding signal was 2.49 log2 enrichment (interaction score) in test [8]; 2.33 log2 enrichment (interaction score) in test [4]; 3.43 log2 enrichment (interaction score) in test [9]; 2.67 log2 enrichment (interaction score) in test [2]; 2.92 log2 enrichment (interaction score) in test [6]. For the sequence “GGCUAGAACUAGUGGAUCCCCCGGCGCCCGGCGGCUCGAGCCCGGGUAAGUGUCAAUAGUCUGCAUGCCGCCGGGCGCCAUGCCUGCAGGUCGACUCUAGAAAACAUG”, the binding signal in test [10] is 4.06 log2 enrichment (interaction score).

Consider “GGCUAGAACUAGUGGAUCCCCCGGCGCCCGGCGGCUCGAGCCCGGGUAAGUGUUAAUAGUCUGCAUGCCGCCGGGCGCCAUGCCUGCAGGUCGACUCUAGAAAACAUG”, for which the binding signal in test [10] was 4.06 log2 enrichment (interaction score).
